High-throughput results as filed in PubChem BioAssay.
Rab9 prom act = activates the Rab9 promoter | Huh7 Rab9 promoter-luciferase reporter, luminescence, 24 h | Potency, µM (doses to about 9.22 µM), for the others: top-dose activation, negative = inhibition, actives largely listed as activators | 2.8% of 320,000 active | AID 485297; also: % of control where 0% means no effect; nearly all actives have a fitted effect of over 60% in size
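Measured in stably transfected Huh7 cells bearing a Rab9 promoter–luciferase construct: 24 h compound treatment at 37 °C, followed by luminescence detection.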
SMN2 splice enh = SMN2 splice variant enhancement | HEK293 SMN2-luciferase splicing reporter, luminescence, 30-36 h | Potency, µM (top dose mostly 46.1 µM), without a hit: top-dose activity change, positive = activation, most hits filed as activators | 2.8% of 210,000 active | AID 1458; also: % of control where 0% means no effect; nearly all actives have a fitted effect of over 55% in size
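HEK293 cells carry an SMN2 […]–luciferase reporter in which exon 7 inclusion puts luciferase in frame. Cells were plated 10-12 h before compound addition, then incubated 30-36 h at 37C. ONE-Glo luminescence was read; sodium butyrate at 4.5 mM final served as control.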
ELG1 genotoxic = genotoxicity induction in ELG1-luciferase HEK293T cells; HEK293T ELG1-luciferase reporter, luminescence, 16 h; Potency, µM (series often up to 46 µM), for inactives: top-dose activity change, positive = activation, usual class: activators; 1.3% of 330,000 active; also: % of control where 0% means no effect; nearly all actives have a fitted effect of over 60% in size
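Step 1: seed 2,000 HEK293T ELG1-luciferase cells per well. Step 2: add compound or DMSO, incubate 16 hr at 37 °C. Step 3: ONE-Glo, 30 min at room temperature, read luminescence.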
ELG1 repair inh = inhibitors of ELG1-dependent DNA repair in HEK293T cells; 2.3% of 330,000 active; HEK293T ELG1-luciferase reporter, luminescence, 16 h; DNA damage induced by 5-fluorouridine; AID 504467; Potency, µM (series often up to 46.1 µM), without a hit: at the top dose activity change, negative = inhibition, most hits filed as inhibitors; also: % is scaled to controls: 0 for no effect and ±100 for the full control effect; nearly all actives have a fitted effect of over 55% in size
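Quantitative HTS, concentration-response format. 2,000 cells/well co-treated with 5-fluorouridine and compound, 16 hr in 5% CO2 at 37 °C; ONE-Glo luminescence read after 30 min.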
FLuc modulator = firefly luciferase modulation, counter-screen for miR-21 project; Potency, µM (highest dose often 57.5 µM), for inactives: at the highest dose activity change, negative = inhibition, most hits filed as inhibitors; purified FLuc, Km substrates, luminescence inhibition; P08659; 6.9% of 360,000 active;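 also: plate controls were vehicle for no effect and reference inhibitor for full effect; nearly all actives have a fitted effect of over 55% in size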
Target sequence (P08659 whole entry, looked up): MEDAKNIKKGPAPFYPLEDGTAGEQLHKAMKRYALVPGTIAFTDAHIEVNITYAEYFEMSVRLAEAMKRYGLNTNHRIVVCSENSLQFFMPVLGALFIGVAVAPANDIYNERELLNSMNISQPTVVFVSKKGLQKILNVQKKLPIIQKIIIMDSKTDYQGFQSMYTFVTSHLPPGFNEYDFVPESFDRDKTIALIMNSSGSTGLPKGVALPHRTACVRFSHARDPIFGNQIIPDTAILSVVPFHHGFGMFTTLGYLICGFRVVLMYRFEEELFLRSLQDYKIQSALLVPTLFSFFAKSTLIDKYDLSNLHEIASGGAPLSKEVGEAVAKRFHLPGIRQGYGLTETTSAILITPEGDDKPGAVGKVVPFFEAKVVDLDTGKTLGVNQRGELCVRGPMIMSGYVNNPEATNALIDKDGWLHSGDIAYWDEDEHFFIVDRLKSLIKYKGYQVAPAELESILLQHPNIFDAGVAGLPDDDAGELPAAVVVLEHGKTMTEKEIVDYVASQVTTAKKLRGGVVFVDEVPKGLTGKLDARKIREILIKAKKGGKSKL
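Purified P. pyralis luciferase, 10 nM final, with Km-level 10 uM D-luciferin and 10 uM ATP in 50 mM Tris acetate pH 7.5, 10 mM Mg acetate, 0.01% Tween-20, 0.05% BSA; 6-point qHTS titration about 60 µM downward; luminescence read.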
NPC1 promoter act = NPC1 promoter activation; Potency, µM (doses to about 9.22 µM), for inactives: at the highest dose activation, actives largely listed as activators; Huh7 NPC1 promoter luciferase reporter, 24 h; 2.4% of 320,000 active; AID 485313; also: % of control where 0% means no effect; nearly all actives have a fitted effect of over 60% in size
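Luminescence read-out of NPC1 promoter-driven luciferase in stably transfected Huh7 cells; compounds delivered in DMSO and left 24 h at 37C, 5% CO2, qHTS titration format.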
Numbers without * were called inactive; ? = inconclusive; / = no result shown; [ ] = dose if it differs, or a comment. Hits are enriched below; roughly 9.2% of the tested compounds scored in any of these assays. Calls follow the shape of the dose curve; as a rule, active = well fitted curve in the direction sought with a large enough effect; inconclusive = small, poorly fitted or top-dose-only effect, or another doubt; inactive = no such curve, though single readings can be large; an effect the other way counts as inactive or inconclusive. Potency is read from the fitted curve at half-maximal effect.

SMILES	Rab9 prom act	SMN2 splice enh	ELG1 genotoxic	ELG1 repair inh	FLuc modulator	NPC1 promoter act
Cc1nc(Cl)sc1C(=O)Nc1ccc2ccccc2c1	?	13µM*	?	?	7.6µM*	14%
CN(C)CCC(C#N)(c1ccccc1)c1ccccc1	/	-8%[9.22 µM]	/	/	/	/
O=C(O)C[SH+]CC(=O)O.O=C(O)C[SH+]CC(=O)O.[Cu]	/	2%[9.22 µM]	/	/	/	/
CC(C)(C)c1csc(NC(=O)Nc2ccccc2)n1	1.8µM*	7.9µM*	-1%	?	3.4µM*	4µM*
CN(C)C(=O)Oc1cccc(-c2cn3cc(Cl)ccc3n2)c1	?	11µM*	12%	?	3µM*	?
Cc1ccc(S(=O)(=O)N2CCCC2c2cccnc2)cc1 (centres undefined)	2%	/	-1%	0%	-1%	-4%
Cc1ccc(NP(=O)(Oc2ccccc2F)Oc2ccccc2F)cc1C	-1%	-85%	-3%	?	6%	-1%
CC1(C)CN=C(Nc2nc3ccccc3s2)S1	0.63µM*	13µM*	5.8µM*	?	3.4µM*	1.8µM*
Cc1ccc(C(C)(C)NC(=O)C2CCC(=O)N(C3CCCCCC3)C2)cc1 (centres undefined)	3.2µM*	/	?	?	15µM*	?
O=P(Nc1ccccc1)(Nc1ccccc1)Oc1ccc(Cl)cc1	2%	28%	-8%	?	-1%	0%
C[C@]1(O)CC[C@H]2[C@@H]3[C@@H](O)CC4=CC(=O)CC[C@@]4(C)[C@H]3CC[C@]21C	/	-12%[9.22 µM]	/	/	/	/
COc1ccc2[nH]cc(CCN=C(NC(=O)c3ccccc3OC)Nc3nc(C)cc(C)n3)c2c1	/	?	/	/	-9%	/
CC(=O)C(Sc1ncnc2c1nnn2-c1ccc(F)cc1)C(=O)N(C)C (centres undefined)	28%	?	6%	?	?	-3%
CC(C)CNCCc1ccccn1	/	-21%[9.22 µM]	/	/	/	/
CC(=O)OC1CC[C@]2(C#N)[C@H]3CC[C@]4(C)[C@H](C5C=CC(=O)O5)CCC4(O)C3CCC2(O)C1 (some centres undefined)	-5%	/	-14%	15µM*	1%	15%
CCCOP(=O)(OCCC)c1nc(-c2ccccc2)oc1NCc1ccccc1	-1%	-6%	-3%	?	3%	1%
CN(C)C(=O)Oc1ccc(-c2cn3cc(C(F)(F)F)ccc3n2)cc1	-16%	?	10%	?	3µM*	?
COc1ccc(CNC(=O)c2ccc(C(C)C)cc2)cc1	2.2µM*	13µM*	?	?	9.5µM*	3.5µM*
CC1=C/C(=N\NC(=S)NCCc2ccccc2)CC(C)(C)C1	29%	?	13%	?	21µM*	25%
Cc1cc(C(=O)Nc2ccccc2)nn1C(C)(C)C	2.2µM*	/	?	?	6.7µM*	2.2µM*
Cn1nc(OC(=O)Nc2ccccc2)cc1C(F)(F)F	29%	17%	13%	?	17µM*	?
C[C@@H]1CN([C@@H](C)CO)C(=O)c2cccc(NC(=O)c3ccncc3)c2O[C@@H]1CN(C)Cc1ccc(-c2ccccc2)cc1	/	/	-1%	1%	/	/
CC[C@@]1(C(=O)OC)N[C@H](CN(C)C(=O)c2ccc(C(C)(C)C)cc2)[C@@H]2C(=O)N(Cc3ccccc3)C(=O)[C@@H]21	/	/	-8%	12µM*	/	/
COc1ccc(N2C(=O)/C(=C/C=C/c3ccccc3[N+](=O)[O-])C(=O)NC2=S)cc1	1%	-7%	-1%	13%	24µM*	-1%
CC[C@]1(OC(=O)CN)C(=O)OCc2c1cc1n(c2=O)Cc2cc3ccccc3nc2-1	/	-30%[9.22 µM]	/	/	/	/
SMILES	Rab9 prom act	SMN2 splice enh	ELG1 genotoxic	ELG1 repair inh	FLuc modulator	NPC1 promoter act
Nc1ccc2cc(Br)ccc2c1	5%	-27%	10%	5%	-19%	5%
COc1ccc(C(=O)N/N=C/C23CC[C@@H](O)CC2(O)CC[C@@H]2[C@@H]3CCC3(C)C(C4=CC(=O)OC4)CCC23O)cc1 (some centres undefined)	-2%	/	-13%	?	-8%	-3%
O=C1/C(=C/c2ccc3c(c2)OCO3)N2CCC1CC2	2%	18%	1%	-6%	-11%	4%
COc1ccc(N=Cc2c(O)n(C)c(=O)n(C)c2=O)cc1	3%	/	13%	-6%	13µM*	4%
CCCN1CCCC(c2cccc(O)c2)C1 (centres undefined)	/	7%	/	/	/	/
CN(C)C(=O)Oc1ccnc2cc(Cl)ccc12	-5%	?	-7%	?	1%	-7%
CN(C)[C@@H]1C(=O)C(C(N)=O)=C(O)[C@]2(O)C(=O)C3=C(O)c4c(O)cccc4[C@](C)(O)[C@H]3C[C@@H]12	/	1%[9.22 µM]	/	/	/	/
CCOC(=O)c1c(C)n(Cc2ccccc2)c2ccc(OCC(O)Cn3nc(C)cc3C)cc12 (centres undefined)	-9%	-2%	-5%	21µM*	1%	-1%
CCC(=NCc1ccc2c(c1)OCO2)c1c(O)n(C)c(=O)n(C)c1=O	-11%	/	-17%	15µM*	-2%	1%
CC1CCCN(CC(=O)c2ccc(Cl)c(Cl)c2)C1 (centres undefined)	-5%	-3%	-2%	9%	-4%	-5%
CN(N=O)c1ccc(O)c(O)c1	1%[46.1 µM]	-42%	/	/	/	0%[46.1 µM]
Clc1ccc2sc(C3CCNCC3)nc2c1	?	/	?	?	24µM*	?
CCC1=C(C[C@H]2NCCc3cc(OC)c(OC)cc32)C[C@H]2c3ccccc3CCN2C1	/	-4%[9.22 µM]	/	/	/	/
C[C@H]1CC[C@@]2(NC1)O[C@@H]1C[C@@H]3[C@@H]4CC=C5C[C@@H](O)CC[C@]5(C)[C@@H]4CC[C@]3(C)[C@H]1[C@@H]2C	/	-3%[9.22 µM]	/	/	/	/
Cc1ccc2c(c1N)C(=O)c1ccccc1C2=O	?	?	?	?	4.3µM*	3.2µM*
O=C1C2C3CCC(C3)C2C(=O)N1c1ccc(OS(=O)(=O)c2ccccc2)cc1 (centres undefined)	1.1µM*	-27%	?	?	12µM*	3.5µM*
COc1ccc2c3c([nH]c2c1)C(C)=NCC3	-3%	-5%	-9%	9.2µM*	8%	1%
COc1ccccc1OCCCn1cc(C=O)c2ccccc21	0.5µM*	/	-1%	?	?	?
